# In PubChem BioAssay:
# Unmarked numbers belong to inactive results. Entries that show only a call come without a potency. For part of these data: Potency and affinity values are given separately. The source made the active and inactive calls. Unless noted, no rule for the calls is given here.
# Assays:
# [1] = antimalarial activity against Dd2 strain (AID 2302;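 active = growth inhibition above 50% at the single 2 µM test dose, taken to imply half-maximal potency below 2 µM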); conditions: P. falciparum Dd2 in RBCs, LDH growth readout, 72 h; at 2 µM; stronger effect = higher value
# [2] = human hepatoma cell viability loss – ATP luminescence, cytotoxicity control for P. falciparum antimalarial project, primary screen (AID 2303;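 active = inhibition above 50%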); conditions: HepG2 viability, 24-48 h, at 10 µM, stronger effect = higher value
# [3] = biological target: L-lactate dehydrogenase (Plasmodium falciparum (isolate CDC / Honduras)) (UniProt Q27743); assay: PfLDH activity inhibition – cell lysate, 3D7 strain, counter-screen for P. falciparum growth inhibition project (AID 2304); conditions: P. falciparum 3D7 crude extract, LDH APAD/NBT absorbance; at 2 µM; stronger effect = higher value
# Chain of L-lactate dehydrogenase (Plasmodium falciparum (isolate CDC / Honduras)) (Q27743 whole entry, looked up): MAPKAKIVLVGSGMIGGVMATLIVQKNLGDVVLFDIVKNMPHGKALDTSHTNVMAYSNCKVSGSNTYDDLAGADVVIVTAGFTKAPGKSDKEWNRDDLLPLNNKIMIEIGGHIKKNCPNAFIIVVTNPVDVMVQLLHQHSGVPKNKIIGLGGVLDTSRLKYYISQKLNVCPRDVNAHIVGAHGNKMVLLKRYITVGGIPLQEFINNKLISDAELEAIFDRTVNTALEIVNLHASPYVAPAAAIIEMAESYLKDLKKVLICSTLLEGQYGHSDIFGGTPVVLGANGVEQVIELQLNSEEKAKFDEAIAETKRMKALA
# [4] = inhibition of 3D7 malaria parasite growth – strain 3D7 (AID 2306); conditions: P. falciparum 3D7 erythrocytic growth, LDH absorbance, 72 h; at 2 µM; stronger effect = higher value
# [5] = biological target: Calcium-dependent protein kinase 1 (Plasmodium falciparum (isolate 3D7)) (UniProt P62344); assay: PfCDPK1 kinase inhibitors, biochemical, TCAMS library (AID 1159585; cut-off not given, nearly all actives have IC50 up to about 0.98 µM;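 also: inhibitors leave more ATP so luminescence rises with inhibition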); conditions: recombinant PfCDPK1, Kinase-Glo ATP depletion luminescence
# Chain of Calcium-dependent protein kinase 1 (Plasmodium falciparum (isolate 3D7)) (P62344 whole entry, looked up): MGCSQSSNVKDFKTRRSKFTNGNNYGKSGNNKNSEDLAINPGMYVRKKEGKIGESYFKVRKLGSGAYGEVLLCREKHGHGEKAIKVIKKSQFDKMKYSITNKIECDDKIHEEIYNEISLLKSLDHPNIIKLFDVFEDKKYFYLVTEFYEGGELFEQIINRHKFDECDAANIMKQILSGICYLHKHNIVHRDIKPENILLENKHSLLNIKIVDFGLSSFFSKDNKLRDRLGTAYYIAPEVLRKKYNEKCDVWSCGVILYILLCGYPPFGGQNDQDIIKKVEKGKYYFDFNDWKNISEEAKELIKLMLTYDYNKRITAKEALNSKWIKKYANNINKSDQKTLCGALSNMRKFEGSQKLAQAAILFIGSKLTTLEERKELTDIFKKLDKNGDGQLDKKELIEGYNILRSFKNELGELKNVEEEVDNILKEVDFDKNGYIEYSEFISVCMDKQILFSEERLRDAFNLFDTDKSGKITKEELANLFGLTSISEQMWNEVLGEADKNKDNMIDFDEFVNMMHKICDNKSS
# [6] = biological target: Plasmodium falciparum protein kinase 6 (PK6, PF3D7_1337100) (UniProt Q8IDW1); assay: PfPK6 kinase inhibitors, biochemical, TCAMS library (AID 1159586); conditions: recombinant PfPK6, Kinase-Glo ATP depletion luminescence
# Chain of Plasmodium falciparum protein kinase 6 (PK6, PF3D7_1337100) (Q8IDW1 1-305): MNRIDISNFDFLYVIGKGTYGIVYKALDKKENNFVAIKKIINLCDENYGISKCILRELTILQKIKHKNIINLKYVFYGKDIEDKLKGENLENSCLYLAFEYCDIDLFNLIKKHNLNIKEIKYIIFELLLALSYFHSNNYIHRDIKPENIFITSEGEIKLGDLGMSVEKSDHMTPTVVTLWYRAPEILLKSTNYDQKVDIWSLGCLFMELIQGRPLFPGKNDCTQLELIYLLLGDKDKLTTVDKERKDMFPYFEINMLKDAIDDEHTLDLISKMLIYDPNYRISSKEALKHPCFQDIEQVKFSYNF
# [7] = biological target: Protein kinase 7 (PK7), Plasmodium falciparum 3D7 (PF3D7_0213400) (UniProt Q7YTF7); assay: inhibition of Plasmodium PK7 catalytic activity – biochemical, TCAMS antimalarial set, Kinase-Glo luminescence (AID 1159587); conditions: recombinant PfPK7, Kinase-Glo ATP depletion luminescence
# Chain of Protein kinase 7 (PK7), Plasmodium falciparum 3D7 (PF3D7_0213400) (Q7YTF7 1-343): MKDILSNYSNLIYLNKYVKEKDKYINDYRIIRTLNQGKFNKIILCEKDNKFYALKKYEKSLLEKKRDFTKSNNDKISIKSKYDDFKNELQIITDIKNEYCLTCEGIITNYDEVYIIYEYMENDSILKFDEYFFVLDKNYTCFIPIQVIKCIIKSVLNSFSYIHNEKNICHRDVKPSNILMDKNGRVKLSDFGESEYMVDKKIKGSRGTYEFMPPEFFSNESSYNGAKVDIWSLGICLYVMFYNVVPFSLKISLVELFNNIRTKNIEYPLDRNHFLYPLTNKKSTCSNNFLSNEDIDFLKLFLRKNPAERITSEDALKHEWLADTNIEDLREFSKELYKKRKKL
# [8] = biological target: Calcium-dependent protein kinase 4 (Plasmodium falciparum (isolate 3D7)) (UniProt Q8IBS5); assay: PfCDPK4 kinase inhibitors, biochemical, TCAMS library (AID 1159588; cut-off not given, nearly all actives have IC50 up to about 0.91 µM); conditions: recombinant PfCDPK4, Kinase-Glo ATP depletion luminescence
# Chain of Calcium-dependent protein kinase 4 (Plasmodium falciparum (isolate 3D7)) (Q8IBS5 whole entry, looked up): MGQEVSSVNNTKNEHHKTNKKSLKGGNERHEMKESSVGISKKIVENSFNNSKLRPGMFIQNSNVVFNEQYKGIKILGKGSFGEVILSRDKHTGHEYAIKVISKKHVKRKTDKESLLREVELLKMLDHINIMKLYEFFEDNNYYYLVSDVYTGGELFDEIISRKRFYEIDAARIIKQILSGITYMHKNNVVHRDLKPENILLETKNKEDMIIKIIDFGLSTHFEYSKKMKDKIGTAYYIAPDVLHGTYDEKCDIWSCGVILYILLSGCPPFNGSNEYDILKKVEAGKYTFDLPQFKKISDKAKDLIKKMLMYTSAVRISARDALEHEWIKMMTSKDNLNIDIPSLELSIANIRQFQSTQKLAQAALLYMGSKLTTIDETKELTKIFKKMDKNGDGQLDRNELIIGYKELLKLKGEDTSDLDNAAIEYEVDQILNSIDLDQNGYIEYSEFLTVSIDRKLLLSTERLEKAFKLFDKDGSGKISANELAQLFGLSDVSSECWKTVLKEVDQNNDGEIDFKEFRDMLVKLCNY
Compound,growth inhibition [1],inhibition [2],inhibition [3],growth inhibition [4],outcome [5],outcome [6],outcome [7],outcome [8]
CCc1cc(Br)c(CNCCCNc2cc(=O)c3ccccc3[nH]2)s1,45%,6%,-10%,90% (active),inactive,inactive,inactive,inactive
COc1ccc2nccc([C@@H](O)CN3CCC(NCCOc4ccc(F)cc4Cl)CC3)c2c1,85% (active),1%,3%,99% (active),inactive,inactive,inactive,inactive
Cc1ccc(C(=O)Cn2nc(-c3ccc(C)c(S(=O)(=O)N4CCCC4)c3)ccc2=O)cc1,70% (active),-1%,-3%,94% (active),inactive,inactive,inactive,inactive
CCOC(=O)c1ccc2nc(-c3ccc(C(=O)NCc4ccc(C(C)(C)C)cc4)cc3)[nH]c2c1,34%,-9%,-3%,94% (active),inactive,inactive,inactive,inactive
CC(=O)Nc1nc(C(=O)Nc2ccc(-c3ccc(-c4nc5ccc(F)cc5[nH]4)cc3)cc2)cs1,33%,17%,-5%,100% (active),inactive,inactive,inactive,inactive
Cc1cccc2[nH]c(-c3ccc(-c4ccc(CNCc5cccc(N)c5)cc4)s3)nc12,78% (active),10%,-2%,102% (active),inactive,inactive,inactive,inactive
CN(/N=C/C=C/c1ccc(Cl)cc1)c1nc(NCCc2ccc(O)cc2)nc(N2CCNCC2)n1,69% (active),14%,1%,92% (active),inactive,inactive,inactive,inactive
COc1cc(Cc2cnc(N)nc2N)ccc1Oc1ccc(N)cc1,-1%,0%,6%,93% (active),inactive,inactive,inactive,inactive
CN(C)CCCOc1ccc(CNCC(C)(C)c2nc(-c3ccc(Cl)c(O)c3)c(-c3ccncc3)[nH]2)cc1,58% (active),64% (active),-2%,102% (active),inactive,inactive,inactive,inactive
CNC(=O)c1cc(NCCCNCc2ccc(Cl)c(C(F)(F)F)c2)nc2ccccc12,7%,25%,-1%,91% (active),inactive,inactive,inactive,inactive
CC1CN(S(=O)(=O)c2ccc(NC(=O)c3cc(-c4ccccc4O)n[nH]3)cc2)CC(C)O1 (configuration not stated),93% (active),21%,1%,97% (active),inactive,inactive,inactive,inactive
O=C1NC(=O)C(c2ccc(Cl)cc2)=C1Nc1cccc(S(=O)(=O)C(F)(F)F)c1,51% (active),1%,-2%,99% (active),inactive,inactive,inactive,inactive
CC1=C(C(=O)Nc2ccc(Cl)cc2)C(c2ccncc2)n2nc(C(F)(F)F)nc2N1 (configuration not stated),49%,25%,-5%,87% (active),inactive,inactive,inactive,inactive
Cc1c(C)n(C2CCCC2)c2ncnc(OC3CCN(CC(=O)NCC4CC4)CC3)c12,89% (active),20%,1%,89% (active),inactive,inactive,inactive,inactive
NC1=NC(=O)C(=Cc2cn(-c3ccccc3)nc2-c2cccc(S(=O)(=O)N3CCCC3)c2)S1,68% (active),-4%,3%,85% (active),inactive,inactive,inactive,inactive
Cn1nccc1C(=O)NCCNCc1ccc(-c2cccc(-c3nc4ccc(C(F)(F)F)cc4[nH]3)c2)cc1,99% (active),51% (active),-8%,101% (active),inactive,inactive,inactive,inactive
COc1cc2c(cc1OC)CN(CCc1ccc(NC(=O)c3cc4cc(OC(F)(F)F)ccc4[nH]3)cc1)CC2,20%,36%,-3%,99% (active),inactive,inactive,inactive,inactive
CNc1cc(-c2ccc3ccnc(N)c3c2)nc(N)n1,81% (active),23%,-2%,100% (active),inactive,inactive,inactive,inactive
Ic1cc(Nc2ncnc3ccsc23)ccc1OCc1ccccc1,81% (active),22%,4%,101% (active),inactive,inactive,inactive,inactive
CCC[C@@H]([C@@H](CC(C)C)C(=O)N[C@H](C(=O)Nc1nccs1)C(C)(C)SCCNC(=O)OCC)N(O)C=O,97% (active),-8%,-7%,95% (active),inactive,inactive,inactive,inactive

Compound,growth inhibition [1],inhibition [2],inhibition [3],growth inhibition [4],outcome [5],outcome [6],outcome [7],outcome [8]
CCc1nc2c(cnn2CC)c(NC2CCOCC2)c1CNC(=O)N1CCOCC1,48%,0%,4%,98% (active),inactive,inactive,inactive,inactive
CCc1c(C)nc(-n2nc(C)cc2NC(=O)c2ccc(OC)cc2OC)[nH]c1=O,57% (active),42%,1%,96% (active),inactive,inactive,inactive,inactive
O=c1ccc2ccc(F)c3c2n1CC3CN1CCC(NCc2cccc(-c3cccs3)c2)CC1 (configuration not stated),75% (active),17%,0%,100% (active),inactive,inactive,inactive,inactive
CCOC(=O)c1[nH]c(-c2cccnc2)nc1NC(=S)NCc1ccccc1,100% (active),10%,1%,101% (active),inactive,inactive,inactive,inactive
COc1cc2nc(Nc3ccc4c(cnn4Cc4ccccc4)c3)nc(Nc3ccc4c(cnn4Cc4ccccc4)c3)c2cc1OC,100% (active),4%,7%,99% (active),inactive,inactive,inactive,inactive
CCN(CC)CCNC(=O)c1ccc(NC(=O)c2cn(-c3ccccc3)nc2-c2cccs2)cc1,94% (active),30%,-1%,103% (active),inactive,inactive,inactive,inactive
N=C(N)c1ccc(NN=Cc2ccc(Oc3ccc(C(=N)N)cc3)cc2)cc1,100% (active),18%,0%,99% (active),inactive,inactive,inactive,inactive
CCC(=O)NC(c1ccco1)c1cc(Cl)c2cccnc2c1O (configuration not stated),74% (active),58% (active),-5%,89% (active),inactive,inactive,inactive,inactive
C=CCn1c(Cc2ccccc2)nnc1Sc1ccc(C#N)c([N+](=O)[O-])c1,43%,7%,2%,86% (active),inactive,inactive,inactive,inactive
CC(C)(C)OC(=O)N[C@@H](Cc1ccccc1)C(=O)Nc1cccc(-c2cccc(NC(=O)[C@H](Cc3ccccc3)NC(=O)OC(C)(C)C)c2)c1,97% (active),10%,6%,106% (active),inactive,inactive,inactive,inactive
CS(=O)(=O)c1ccc(-c2cnc(N)c(-c3cccc(O)c3)c2)cc1,97% (active),48%,-3%,98% (active),inactive,inactive,inactive,inactive
CN(C(=O)c1ccc(Br)cc1)c1ccccc1[N+](=O)[O-],0%,3%,2%,96% (active),inactive,inactive,inactive,inactive
CCCCC(CC)NC(=O)[C@H]1CNCCN1C(=O)CCCc1ccccc1 (some centres not stated),-1%,5%,1%,94% (active),inactive,inactive,inactive,inactive
c1ccn2c(-c3ncnc(NCc4ccc5c(c4)CCO5)n3)cnc2c1,47%,12%,0%,86% (active),inactive,inactive,inactive,inactive
N#Cc1cccc(CNC(=O)c2cccc(Nc3ccnc4ccc(F)cc34)c2)c1,26%,-1%,0%,87% (active),inactive,inactive,inactive,inactive
COc1ccc(NC(=O)c2ccc(-c3cc(NC(=O)c4ccnc(N5CCCC5)c4)ccc3C)s2)cc1N1CCN(C)CC1,100% (active),15%,6%,100% (active),inactive,inactive,inactive,inactive
CCn1c(Sc2ccc([N+](=O)[O-])c(C#N)c2)nnc1-c1ccc(Cl)cc1,7%,2%,-2%,93% (active),inactive,inactive,inactive,inactive
Clc1ccc(CNc2ccnc(NCc3cccnc3N3CCCC3)n2)c(Cl)c1,53% (active),37%,-5%,85% (active),inactive,inactive,inactive,inactive
O=C(NCCc1ccc(Cl)c(Cl)c1)[C@@H]1CCCN1C(=O)c1ccc(O)c(-c2cccc(C(F)(F)F)c2)c1,82% (active),0%,-7%,97% (active),inactive,inactive,inactive,inactive
